Source: PubChem BioAssay (National Center for Advancing Translational Sciences (NCATS))
D2 ag-1 – agonists of human D2 dopamine receptor. HEK293 T-REx D2 cells, calcium flux agonist mode. 340,000 tested, 0.53% active. activation, % at 2 µM. P14416;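 active = activation over 3 SD above normal in the single-dose calcium agonist read, cut at about 30% in these data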; also: 0% is about no effect
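Agonism is scored from calcium flux in a force-coupled, inducible HEK293 cell line expressing D2, read kinetically for 180 s after compound addition against dopamine controls.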
D2 ag-2 – agonists of human D2 dopamine receptor (beta-arrestin). activation, % (test concentration not listed). 360,000 tested, 0.084% active. DiscoveRx PathHunter D2 beta-arrestin, luminescence, 90 min; 100% = 57 uM dopamine signal. P14416; in the data active = activation above about 40%; inconclusive = between about 15% and that limit
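DiscoveRx PathHunter D2 beta-arrestin cells (2,100/well) attached overnight, then compound-stimulated 90 min at 37 C in HBSS/10 mM HEPES/0.1% Tween-20 buffer; beta-galactosidase complementation read by luminescence after 1 h at ambient temperature. Dopamine 57 uM final (EC100) as control.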
D2 PAM-1 – potentiates the human D2 dopamine receptor allosterically | P14416 | 360,000 tested, 0.23% active | potentiation, % (no concentration beside the values) | DiscoveRx D2 beta-arrestin cells, luminescence, 90 min; 100% = 57 uM dopamine signal; in the data active = potentiation above about 50%; inconclusive = mostly about 30% to 49%
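PathHunter beta-arrestin assay in DiscoveRx D2 cells. Compounds were added with an EC20 of dopamine (50 nM final) for 90 min at 37 deg C. Luminescence was read 1 h after detection reagent, with 57 uM dopamine as the EC100 control.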
D2 PAM-2 – positively modulates the human D2 dopamine receptor allosterically | P14416 | HEK293 T-REx D2, calcium flux, EC20 dopamine potentiation | potentiation, % at 10 µM | 340,000 tested, 0.34% active;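 active = potentiation over 3 SD above the plate norm, cut at about 30% in these data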; also: 0% is about no effect
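Calcium flux readout, no-wash dye, 1 read/s. Inducible HEK293 Trex D2 line, overnight 30 C. Compound alone 180 s (agonist flags), then EC20 dopamine, another 180 s to score potentiation.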
D2 antagonist – antagonizes the human D2 dopamine receptor; HEK293 TREx D2 cells, calcium flux, dopamine EC80; 340,000 tested, 2% active; P14416; inhibition, % at 10 µM; in the data active = inhibition above about 30%; inactive = below that, where a call was filed; also: 0% is about no effect
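Tetracycline-induced HEK293 T-REx cells expressing D2 force-coupled to calcium signalling were dye-loaded, exposed to compound for 180 s, then challenged with an EC80 of dopamine; calcium flux was followed kinetically for a further 180 s.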
D3 arrestin ag – activates human D3 dopamine receptor beta-arrestin recruitment; shares compounds with D2 ag-1; DiscoveRx D3 beta-arrestin cells, luminescence, 90 min; Potency, µM (series often up to 76.9 µM), for the others: at the highest dose activation, actives largely listed as activators; 2,300 tested, 4% active;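 also: potency is read from the fitted curve at half-maximal effect; 100% = dopamine control response; nearly all actives have a fitted effect of over 70% in size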
Target sequence (P35462 whole entry, looked up): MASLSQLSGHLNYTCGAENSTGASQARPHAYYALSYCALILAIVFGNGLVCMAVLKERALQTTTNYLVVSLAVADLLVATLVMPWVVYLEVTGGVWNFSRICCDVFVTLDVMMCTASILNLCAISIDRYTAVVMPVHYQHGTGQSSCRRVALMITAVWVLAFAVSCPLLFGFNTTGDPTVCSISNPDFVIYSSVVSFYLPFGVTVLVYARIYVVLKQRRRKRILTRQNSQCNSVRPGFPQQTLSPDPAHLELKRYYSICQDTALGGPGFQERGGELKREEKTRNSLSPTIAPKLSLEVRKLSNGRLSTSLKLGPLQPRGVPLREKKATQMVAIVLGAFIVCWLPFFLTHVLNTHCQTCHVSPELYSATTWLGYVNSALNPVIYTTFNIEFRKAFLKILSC
D2 ag-3 – activates human D2 dopamine receptor in D3 counterscreen | shares compounds with D2 ag-1 | AID 720507 | 2,300 tested, 5.9% active | DiscoveRx PathHunter D2 beta-arrestin, luminescence, 90 min; response scale: percent relative to full dopamine signal | Potency, µM (titrated, usually from 76.9 µM), for the others: at the highest dose activation, usual class: activators; also: potency is read from the fitted curve at half-maximal effect; % of control where 0% means no effect; nearly all actives have a fitted effect of over 70% in size
* marks the source's active call; other numbers are inactive results; ? = inconclusive; / = not tested or not shown. In the library only some 2.4% were active in any assay of this set; here they are far more common. Unless noted, calls follow the shape of the dose curve; as a rule, active = well fitted activation curve with a large enough effect; inconclusive = small, poorly fitted or top-dose-only effect; inactive = flat fitted curve, though single readings scatter.

SMILES | D2 ag-1 | D2 ag-2 | D2 PAM-1 | D2 PAM-2 | D2 antagonist | D3 arrestin ag | D2 ag-3
Nc1ccc(C(=O)O)cc1[N+](=O)[O-] | 0 | -5 | -6 | -1 | -18 | / | /
O=c1[nH]c(CN(CCc2ccccc2)S(=O)(=O)c2ccc(Cl)cc2)nc2ccccc12 | 25 | -1 | -12 | -9 | -2 | -10% | 7%
Cn1c(=NC(=O)COc2ccccc2)sc2cccc(F)c21 | 2 | -1 | 0 | -6 | 3 | -4% | -2%
O=C(CCCn1c(=O)[nH]c2ccsc2c1=O)N1CCN(Cc2ccc3c(c2)OCO3)CC1 | / | -3 | -19 | -6 | / | -1% | 10%
Cc1ccc(-n2nc(C)c3c(C)c(CCC(=O)NCc4ccccc4Cl)c(C)nc32)cc1 | / | / | / | 3 | / | / | /
CCOc1ccccc1C(=O)NCC(=O)NNC(=O)CN(C)S(=O)(=O)c1ccc(Cl)cc1 | / | ? | -10 | / | / | ? | ?
Cc1cc(C)c(NC(N)=S)c(C)c1 | 0 | -5 | -4 | -1 | 6 | 0% | -4%
Cc1sc2nc(CSCC(=O)Nc3ccc(Cl)cc3F)[nH]c(=O)c2c1C | 0 | -5 | 14 | 1 | 2 | -4% | -6%
C/C(=N\NC(=O)c1nnn(-c2nonc2N)c1-c1ccc2c(c1)OCO2)c1ccc(C)cc1 | 16 | -1 | -4 | 8 | 14 | -4% | -1%
COC(=O)c1c(SC)nc2ccccc2c1OCc1ccccc1C | / | / | / | 3 | / | / | /
C/C(Cn1cnc([N+](=O)[O-])n1)=N\NC(=O)c1ccc(O)cc1O | 6 | -4 | 1 | 17 | -4 | ? | 1%
Cc1cc(SCC(=O)Nc2ccc(C(F)(F)F)cc2)nc(=O)[nH]1 | 1 | / | / | / | / | / | /
O=C(NCCS(=O)(=O)N1CCN(c2ccccc2)CC1)c1ccccc1F | 3 | 2 | 3 | 15 | -4 | -6% | 8%
Cc1cccc(Cc2c(C)nc3nc(SCc4ccccc4F)nn3c2C)c1 | 0 | / | / | 12 | / | / | /
O=C(NC1CCN(Cc2ccccc2)CC1)c1c(Cl)cccc1Cl | 0 | -3 | -25 | 4 | -6 | / | /
O=C1C2CC=CCC2C(=O)N1c1ccc(N2CCN(c3ccccn3)CC2)c([N+](=O)[O-])c1 (stereo unspecified) | 26 | 2 | 7 | -22 | 18 | ? | 9%
CCCS(=O)(=O)N1CCC(C(=O)N2CCC(Cc3ccccc3)CC2)CC1 | 1 | -4 | -8 | 7 | -8 | / | /
Clc1ccccc1OCCCCN1CCCC1 | -1 | -3 | -26 | -18 | -22 | / | /
CCCC(=O)Nc1ccc2c(c1)nc(CCN1CCN(c3ccccn3)CC1)n2C | 67* | 8 | -10 | -22 | 47* | ? | ?
CC(C)c1cccc(C(C)C)c1OC(=O)[C@H]1OC(C(C)(C)C)=C[C@@H]1c1ccccc1 | 0 | -2 | -9 | -2 | 5 | / | /
O=C(CCN1CCN(c2ccccc2)CC1)Nc1ccccc1 | 73* | 4 | 1 | -27 | 53* | 9% | 23%
O=C1N=C(N2CCOCC2)S/C1=C\c1ccc(-c2ccccc2Cl)o1 | 42* | 8 | -9 | -16 | -8 | 0% | ?
CC(=NCCc1ccccc1)C1=C(O)CCC1=O | 42* | 3 | -2 | -15 | 23 | -7% | -3%
CCCCC(=O)Nc1ccc2c(c1)nc(CCN1CCN(c3ccccn3)CC1)n2C | 67* | 14 | -5 | -24 | 51* | ? | ?
Cn1c(CCN2CCN(c3ccccn3)CC2)nc2cc(NC(=O)COc3ccccc3)ccc21 | -1 | 6 | 2 | 1 | 47* | ? | ?
SMILES | D2 ag-1 | D2 ag-2 | D2 PAM-1 | D2 PAM-2 | D2 antagonist | D3 arrestin ag | D2 ag-3
COc1ccc(-c2cn(Cc3ccc4c(c3)C(=O)c3ccccc3C4=O)nn2)cc1 | 1 | 3 | -1 | -1 | 13 | 40µM* | 35µM*
CCCCC(O)CN1CCC(c2ccccc2)CC1 (stereo unspecified) | 52* | -1 | -47 | -25 | 48* | -10% | 2%
N/C(=N\OC(=O)c1ccc(Br)cc1)c1cccc([N+](=O)[O-])c1 | 0 | 6 | ? | -2 | -12 | / | /
CC(=O)c1cc2c(O)c(O)ccc2o1 | 1 | 7 | 13 | -7 | 2 | ? | 8%
CN(C)C=NC(=O)c1cc(C(=O)c2ccc(F)cc2)c[nH]1 | 0 | -1 | -5 | -1 | 5 | / | /
COCCn1c(-c2ccc(-c3ccccc3Cl)o2)nc2c1c(=O)[nH]c(=O)n2CC(C)C | 0 | -2 | -14 | -1 | -3 | / | /
CCCCCNC(=O)C1CCC(Cn2c(=O)c3sccc3n(CC)c2=O)CC1 (stereo unspecified) | 0 | / | / | 6 | / | / | /
CCOC(CNC(=O)Cn1nc(Cc2ccncc2)c2ccccc2c1=O)OCC | 0 | 1 | 3 | 10 | -5 | / | /
COc1ccc(Nc2oc(-c3ccc(COc4ccccc4C)o3)nc2C#N)cc1 | 1 | / | / | 12 | / | / | /
Cc1cccc(Cn2cnc3c(cnn3-c3ccc(Cl)cc3)c2=O)c1 | 0 | / | / | 4 | / | / | /
CC(=O)c1ccc(NC(=O)CSc2nc(=O)n(Cc3ccccn3)c3c2CCC3)cc1 | 0 | / | / | -1 | / | / | /
COc1ccc(OCc2nc(C#N)c(NCc3ccccc3Cl)o2)cc1 | 0 | / | / | -1 | / | / | /
CN(CC(=O)N1CCN(Cc2ccccc2)CC1)C(=O)Cc1cccc2ccccc12 | 37* | 0 | -15 | 0 | -15 | 0% | 7%
Cn1c(CCN2CCN(c3ccccn3)CC2)nc2cc(NC(=O)COc3ccc(Cl)cc3)ccc21 | -1 | 11 | -20 | 2 | 37* | 26% | ?
CCOC(=O)N1CCC(NC(=O)c2ccc3c(c2)N(Cc2ccc(F)cc2)C(=O)c2ccccc2S3=O)CC1 (stereo unspecified) | 0 | / | / | 4 | / | / | /
Cn1c(=O)[nH]c(=O)c2c1nc1n2CCN1c1ccccc1 | 0 | / | / | 9 | / | / | /
COCCN(C(=O)C1=COCCO1)c1c(N)n(CC(C)C)c(=O)[nH]c1=O | 1 | 6 | -3 | -1 | 0 | -5% | 22%
CN1C(=O)/C(=C/c2ccc(OCc3ccc(F)cc3)cc2)N(C)C1=S | / | -4 | -1 | / | / | / | /
O=C(CCN1CCN(c2ccc(F)cc2)CC1)Nc1ccccc1F | 35* | 2 | -17 | -37 | 65* | 4% | -1%
Cc1ccc(C(C)C)cc1S(=O)(=O)NCc1ccccn1 | / | -2 | 6 | 1 | / | -3% | 0%
